For experiment [1], the target named is Vascular endothelial growth factor receptor 3 (Homo sapiens) (UniProt P35916). The conditions noted are these: at 10 µM.
In experiment [2] the target is Macrophage colony-stimulating factor 1 receptor (Homo sapiens) (UniProt P07333). Conditions: at 1 µM.
Experiment [3] has the same target. The conditions noted are these: at 10 µM.
For experiment [4], the target named is Tyrosine-protein kinase Fyn (Homo sapiens) (UniProt P06241). Conditions: at 1 µM.
Experiment [5] shares this target. Conditions: at 10 µM.
For experiment [6], the target named is T1, Mitogen-activated protein kinase kinase kinase kinase 2 (Homo sapiens) (UniProt Q12851).
T1 sequence (whole entry): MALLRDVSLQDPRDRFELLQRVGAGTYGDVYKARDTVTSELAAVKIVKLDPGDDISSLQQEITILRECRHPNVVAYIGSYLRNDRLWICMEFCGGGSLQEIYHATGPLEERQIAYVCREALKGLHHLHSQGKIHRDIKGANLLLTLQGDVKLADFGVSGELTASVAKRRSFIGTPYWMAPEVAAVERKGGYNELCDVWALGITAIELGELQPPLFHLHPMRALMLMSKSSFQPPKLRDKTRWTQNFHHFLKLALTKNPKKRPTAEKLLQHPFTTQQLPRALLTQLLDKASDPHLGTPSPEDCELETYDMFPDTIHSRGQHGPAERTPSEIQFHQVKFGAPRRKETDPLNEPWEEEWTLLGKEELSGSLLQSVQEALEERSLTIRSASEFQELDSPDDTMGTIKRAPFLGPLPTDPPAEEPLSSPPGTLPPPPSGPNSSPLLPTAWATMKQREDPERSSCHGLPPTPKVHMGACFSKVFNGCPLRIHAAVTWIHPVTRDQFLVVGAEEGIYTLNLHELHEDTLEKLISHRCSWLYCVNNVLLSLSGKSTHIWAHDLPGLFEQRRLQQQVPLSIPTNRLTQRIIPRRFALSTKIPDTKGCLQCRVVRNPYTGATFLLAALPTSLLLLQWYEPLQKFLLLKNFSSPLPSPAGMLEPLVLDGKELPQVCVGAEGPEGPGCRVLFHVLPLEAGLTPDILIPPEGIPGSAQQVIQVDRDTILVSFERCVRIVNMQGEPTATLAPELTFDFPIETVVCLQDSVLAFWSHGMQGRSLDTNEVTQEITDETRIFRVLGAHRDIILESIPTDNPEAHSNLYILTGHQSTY
The conditions noted are these: at 1 µM.

Experiment [7] concerns the target T1, Mitogen-activated protein kinase kinase kinase kinase 2 (Homo sapiens). Conditions: at 10 µM.
The target in experiment [8] is G protein-coupled receptor kinase 5 (Homo sapiens) (UniProt P34947). Conditions: at 10 µM.
Experiment [9] concerns the target G protein-coupled receptor kinase 6 (Homo sapiens) (UniProt P43250). Conditions: at 10 µM.
Experiment [10] addresses T2, Rhodopsin kinase GRK7 (Homo sapiens) (UniProt Q8WTQ7).
T2 sequence (whole entry): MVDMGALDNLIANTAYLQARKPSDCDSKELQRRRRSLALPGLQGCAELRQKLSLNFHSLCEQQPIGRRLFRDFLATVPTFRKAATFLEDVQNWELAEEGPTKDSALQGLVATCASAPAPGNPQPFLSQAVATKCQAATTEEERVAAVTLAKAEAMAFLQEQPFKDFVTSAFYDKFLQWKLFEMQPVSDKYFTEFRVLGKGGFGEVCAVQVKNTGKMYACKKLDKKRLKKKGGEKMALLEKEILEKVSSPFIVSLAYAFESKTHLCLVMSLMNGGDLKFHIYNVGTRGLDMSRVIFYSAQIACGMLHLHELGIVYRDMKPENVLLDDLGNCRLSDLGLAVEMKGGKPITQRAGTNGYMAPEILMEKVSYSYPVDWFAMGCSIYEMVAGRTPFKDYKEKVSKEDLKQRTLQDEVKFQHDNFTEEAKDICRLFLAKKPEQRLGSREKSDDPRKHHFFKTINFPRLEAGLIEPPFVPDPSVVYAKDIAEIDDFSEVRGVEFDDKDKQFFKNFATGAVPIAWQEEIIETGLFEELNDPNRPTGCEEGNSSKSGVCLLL
The conditions noted are these: at 1 µM.

Experiment [11] addresses T2, Rhodopsin kinase GRK7 (Homo sapiens). Conditions: at 10 µM.
The target of experiment [12] is Glycogen synthase kinase-3 alpha (Homo sapiens) (UniProt P49840). Conditions: at 1 µM.
Glycogen synthase kinase-3 alpha (Homo sapiens), sequence (P49840 2-483 limits assumed): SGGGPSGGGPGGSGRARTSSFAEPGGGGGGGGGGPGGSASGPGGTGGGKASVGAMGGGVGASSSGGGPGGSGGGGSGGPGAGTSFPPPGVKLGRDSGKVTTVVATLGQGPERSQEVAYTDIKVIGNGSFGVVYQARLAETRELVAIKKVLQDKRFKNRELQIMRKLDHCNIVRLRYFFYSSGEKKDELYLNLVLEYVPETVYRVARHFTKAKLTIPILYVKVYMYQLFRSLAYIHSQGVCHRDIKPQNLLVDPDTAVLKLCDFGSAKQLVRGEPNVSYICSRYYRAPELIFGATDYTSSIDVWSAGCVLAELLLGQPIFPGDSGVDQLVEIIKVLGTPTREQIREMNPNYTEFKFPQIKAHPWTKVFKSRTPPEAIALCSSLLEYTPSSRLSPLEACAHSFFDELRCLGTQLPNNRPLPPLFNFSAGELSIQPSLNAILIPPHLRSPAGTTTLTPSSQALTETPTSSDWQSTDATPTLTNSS
The target is the same in experiment [13]. The conditions noted are these: at 10 µM.
The target in experiment [14] is Glycogen synthase kinase-3 beta (Homo sapiens) (UniProt P49841). The conditions noted are these: at 1 µM.
Experiment [15] has the same target. Conditions: at 10 µM.
The target in experiment [16] is Homeodomain-interacting protein kinase 1 (Homo sapiens) (UniProt Q86Z02). Conditions: at 1 µM.
Homeodomain-interacting protein kinase 1 (Homo sapiens), sequence (Q86Z02 whole entry, looked up): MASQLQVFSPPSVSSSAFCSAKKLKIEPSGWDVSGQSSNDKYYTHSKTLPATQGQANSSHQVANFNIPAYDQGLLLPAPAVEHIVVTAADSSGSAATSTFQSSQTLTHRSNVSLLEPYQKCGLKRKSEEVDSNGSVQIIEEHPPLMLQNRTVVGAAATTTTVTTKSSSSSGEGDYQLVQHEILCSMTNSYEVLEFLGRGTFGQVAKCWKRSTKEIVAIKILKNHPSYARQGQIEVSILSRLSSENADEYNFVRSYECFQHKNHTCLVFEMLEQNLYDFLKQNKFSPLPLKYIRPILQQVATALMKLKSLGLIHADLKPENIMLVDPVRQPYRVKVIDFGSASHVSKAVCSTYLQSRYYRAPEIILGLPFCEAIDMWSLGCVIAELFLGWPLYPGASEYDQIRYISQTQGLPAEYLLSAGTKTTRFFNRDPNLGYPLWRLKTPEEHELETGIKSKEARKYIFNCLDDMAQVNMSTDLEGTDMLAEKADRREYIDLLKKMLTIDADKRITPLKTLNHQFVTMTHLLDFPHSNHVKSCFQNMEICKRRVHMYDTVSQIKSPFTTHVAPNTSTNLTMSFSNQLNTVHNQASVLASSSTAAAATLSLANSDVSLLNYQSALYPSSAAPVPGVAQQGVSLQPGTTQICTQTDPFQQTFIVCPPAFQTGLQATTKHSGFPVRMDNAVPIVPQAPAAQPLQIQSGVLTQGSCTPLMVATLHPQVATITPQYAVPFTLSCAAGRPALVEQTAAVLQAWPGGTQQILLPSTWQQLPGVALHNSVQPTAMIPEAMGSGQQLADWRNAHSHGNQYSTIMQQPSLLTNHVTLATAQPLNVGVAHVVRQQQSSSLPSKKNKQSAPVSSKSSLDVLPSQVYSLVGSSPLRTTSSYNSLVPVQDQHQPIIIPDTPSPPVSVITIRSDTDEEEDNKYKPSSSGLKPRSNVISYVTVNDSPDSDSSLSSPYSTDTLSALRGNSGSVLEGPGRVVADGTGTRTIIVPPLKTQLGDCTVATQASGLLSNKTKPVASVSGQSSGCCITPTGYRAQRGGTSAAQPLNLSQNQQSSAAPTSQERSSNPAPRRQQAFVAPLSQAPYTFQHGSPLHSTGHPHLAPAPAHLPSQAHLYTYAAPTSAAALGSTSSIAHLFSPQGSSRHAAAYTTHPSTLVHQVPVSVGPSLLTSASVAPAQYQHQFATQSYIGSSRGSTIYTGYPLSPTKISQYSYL
For experiment [17] the target is unchanged. Conditions: at 10 µM.
Experiment [18] addresses Homeodomain-interacting protein kinase 2 (Homo sapiens) (UniProt Q9H2X6). The conditions noted are these: at 1 µM.
For experiment [19] the target is unchanged. Conditions: at 10 µM.
Experiment [20] has as its target Homeodomain-interacting protein kinase 3 (Homo sapiens) (UniProt Q9H422). The conditions noted are these: at 1 µM.

Each structure is given as a SMILES string.

Tyrosine-protein kinase Fyn (Homo sapiens), sequence (P06241 2-537 limits assumed): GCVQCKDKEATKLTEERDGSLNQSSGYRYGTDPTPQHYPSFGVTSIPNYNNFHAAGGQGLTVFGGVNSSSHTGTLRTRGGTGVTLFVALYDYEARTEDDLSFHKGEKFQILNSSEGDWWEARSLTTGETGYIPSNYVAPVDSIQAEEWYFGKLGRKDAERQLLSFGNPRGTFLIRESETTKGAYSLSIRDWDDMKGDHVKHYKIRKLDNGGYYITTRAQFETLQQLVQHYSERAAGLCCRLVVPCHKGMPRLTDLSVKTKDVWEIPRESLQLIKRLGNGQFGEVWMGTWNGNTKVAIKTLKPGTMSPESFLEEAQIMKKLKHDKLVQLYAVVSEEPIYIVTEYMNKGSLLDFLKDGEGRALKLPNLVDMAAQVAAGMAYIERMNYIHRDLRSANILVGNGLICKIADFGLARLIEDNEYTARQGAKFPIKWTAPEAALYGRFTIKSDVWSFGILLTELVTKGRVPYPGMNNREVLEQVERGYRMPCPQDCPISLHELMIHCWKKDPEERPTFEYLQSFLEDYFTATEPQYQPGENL
Homeodomain-interacting protein kinase 3 (Homo sapiens), sequence (Q9H422 whole entry, looked up): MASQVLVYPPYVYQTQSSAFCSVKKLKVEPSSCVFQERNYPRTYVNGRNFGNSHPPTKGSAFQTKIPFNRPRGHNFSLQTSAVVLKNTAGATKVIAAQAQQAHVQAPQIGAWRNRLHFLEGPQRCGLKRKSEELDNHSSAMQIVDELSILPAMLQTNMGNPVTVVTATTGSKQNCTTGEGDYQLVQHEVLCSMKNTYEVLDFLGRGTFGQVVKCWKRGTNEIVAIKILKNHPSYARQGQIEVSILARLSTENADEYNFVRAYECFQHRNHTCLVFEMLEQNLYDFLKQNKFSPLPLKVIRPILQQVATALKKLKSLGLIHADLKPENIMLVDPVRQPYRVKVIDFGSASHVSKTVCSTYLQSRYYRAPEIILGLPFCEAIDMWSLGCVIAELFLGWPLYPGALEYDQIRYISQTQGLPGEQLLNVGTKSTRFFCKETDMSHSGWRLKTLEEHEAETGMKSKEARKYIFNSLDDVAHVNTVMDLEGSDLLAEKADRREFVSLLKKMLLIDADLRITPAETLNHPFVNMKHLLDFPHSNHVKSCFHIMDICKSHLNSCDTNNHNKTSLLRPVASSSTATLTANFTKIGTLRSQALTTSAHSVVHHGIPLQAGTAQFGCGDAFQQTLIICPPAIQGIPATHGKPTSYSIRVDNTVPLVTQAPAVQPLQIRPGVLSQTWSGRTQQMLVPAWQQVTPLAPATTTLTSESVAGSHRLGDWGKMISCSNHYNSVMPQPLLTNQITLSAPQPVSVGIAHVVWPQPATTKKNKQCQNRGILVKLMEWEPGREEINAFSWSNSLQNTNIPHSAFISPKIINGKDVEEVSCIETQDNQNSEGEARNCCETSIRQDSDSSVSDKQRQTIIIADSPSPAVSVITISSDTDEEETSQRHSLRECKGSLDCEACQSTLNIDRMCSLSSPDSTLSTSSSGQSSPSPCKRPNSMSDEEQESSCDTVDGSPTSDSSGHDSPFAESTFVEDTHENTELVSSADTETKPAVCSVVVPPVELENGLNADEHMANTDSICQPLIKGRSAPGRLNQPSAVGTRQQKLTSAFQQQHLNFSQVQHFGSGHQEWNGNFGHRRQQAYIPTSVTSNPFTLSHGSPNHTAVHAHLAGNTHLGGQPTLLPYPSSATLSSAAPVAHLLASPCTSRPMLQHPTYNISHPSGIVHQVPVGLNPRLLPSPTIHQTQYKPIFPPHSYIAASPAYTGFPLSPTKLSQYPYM
Vascular endothelial growth factor receptor 3 (Homo sapiens), sequence (P35916 whole entry): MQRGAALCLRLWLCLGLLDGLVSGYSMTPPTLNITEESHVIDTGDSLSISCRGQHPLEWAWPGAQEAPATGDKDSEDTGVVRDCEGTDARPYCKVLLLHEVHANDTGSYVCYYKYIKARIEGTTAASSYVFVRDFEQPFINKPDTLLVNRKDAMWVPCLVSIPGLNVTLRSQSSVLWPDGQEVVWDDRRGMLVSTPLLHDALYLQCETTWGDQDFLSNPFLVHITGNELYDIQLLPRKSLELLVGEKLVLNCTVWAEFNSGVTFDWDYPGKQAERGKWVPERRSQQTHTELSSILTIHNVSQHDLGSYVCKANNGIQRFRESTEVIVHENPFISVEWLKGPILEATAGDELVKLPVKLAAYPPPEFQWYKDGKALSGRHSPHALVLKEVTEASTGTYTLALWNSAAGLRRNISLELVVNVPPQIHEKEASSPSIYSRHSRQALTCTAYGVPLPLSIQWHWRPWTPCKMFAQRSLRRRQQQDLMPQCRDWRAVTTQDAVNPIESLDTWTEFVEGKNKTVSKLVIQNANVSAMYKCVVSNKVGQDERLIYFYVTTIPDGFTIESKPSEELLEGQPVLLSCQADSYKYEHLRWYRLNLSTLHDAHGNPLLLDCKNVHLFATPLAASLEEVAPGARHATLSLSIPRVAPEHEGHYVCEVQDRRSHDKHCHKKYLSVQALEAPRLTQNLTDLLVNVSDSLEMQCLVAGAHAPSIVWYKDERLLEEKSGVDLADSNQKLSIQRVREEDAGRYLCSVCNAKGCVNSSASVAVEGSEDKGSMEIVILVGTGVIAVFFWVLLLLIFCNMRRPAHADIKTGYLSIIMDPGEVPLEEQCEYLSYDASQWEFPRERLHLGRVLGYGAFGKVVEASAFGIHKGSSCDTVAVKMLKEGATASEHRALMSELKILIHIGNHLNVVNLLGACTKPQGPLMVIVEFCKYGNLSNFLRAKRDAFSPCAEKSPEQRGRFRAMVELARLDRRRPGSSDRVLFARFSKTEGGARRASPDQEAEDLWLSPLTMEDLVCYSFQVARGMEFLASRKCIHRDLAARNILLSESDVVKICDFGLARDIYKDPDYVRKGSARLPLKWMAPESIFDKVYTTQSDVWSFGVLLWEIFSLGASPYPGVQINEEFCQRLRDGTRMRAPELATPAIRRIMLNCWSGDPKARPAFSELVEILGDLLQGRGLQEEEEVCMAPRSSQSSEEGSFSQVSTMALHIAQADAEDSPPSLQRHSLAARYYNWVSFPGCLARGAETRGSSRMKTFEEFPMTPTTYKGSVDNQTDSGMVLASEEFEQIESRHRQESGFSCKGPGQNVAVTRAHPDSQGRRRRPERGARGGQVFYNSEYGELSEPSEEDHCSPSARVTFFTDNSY

In the case of `CCN(CC)CCCCN1c2ccccc2Oc2ccc(Cl)cc21`, the residual activity turned out to be 102% in experiment [1]; 124% in [2]; 127% in experiment [3]; 102% in experiment [4]; 108% in [5]; 109% in [6]. The residual activity in experiment [7] came out at 91%; in experiment [8], 97%; in experiment [9], 98%; in experiment [10], 111%; in experiment [11] it was 95%; in [12], 133%. The residual activity was 124% in [13]; 103% in experiment [14]; 129% in [15]; 103% in experiment [16]; 113% in [17]; 108% in experiment [18]. Also, the residual activity in [19] was 96%; in experiment [20], 97%.

As to `CNc1cc2c(Nc3cccc(Br)c3)ncnc2cn1`, the residual activity in [1] amounted to 38%; in experiment [2], 88%; in [3], 59%; in experiment [4], 57%; in experiment [5], 16%; in experiment [6], 81%. Moreover, the residual activity is 34% in experiment [7]; 100% in experiment [8]; 90% in experiment [9]; 93% in experiment [10]; 81% in experiment [11]; 123% in experiment [12]. Besides, the residual activity in [13] amounted to 91%; in experiment [14], 106%; in [15], 117%; in [16], 103%; in experiment [17], 101%; in experiment [18], 108%. Besides, the residual activity was found to be 97% in experiment [19] and 100% in experiment [20].

`Ic1cccc(CSc2nnc(-c3ccncc3)o2)c1`: the residual activity amounted to 15% in experiment [1]; 71% in experiment [2]; 53% in [3]; 71% in [4]; 84% in [5]; 49% in [6]. For the same compound, the residual activity amounted to 35% in [7]; 89% in [8]; 83% in [9]; 88% in [10]; 76% in experiment [11]; 32% in [12]. In addition, the residual activity amounted to 10% in experiment [13]; 43% in experiment [14]; 33% in experiment [15]; 101% in experiment [16]; 91% in experiment [17]; 76% in [18]. In addition, the residual activity in experiment [19] was determined as 54%; in experiment [20], 96%.

`COc1ccc(C(=O)Nc2sc3c(c2C(N)=O)CCCC3)cc1OC`: the residual activity in [1] came to 12%; in experiment [2] it was 39%; in experiment [3], 43%; in [4], 79%; in experiment [5], 95%; in [6], 81%. Further, the residual activity is 81% in experiment [7]; 93% in [8]; 84% in experiment [9]; 92% in experiment [10]; 81% in experiment [11]; 121% in [12]. Moreover, the residual activity in experiment [13] is 105%; in [14], 81%; in [15], 99%; in experiment [16], 99%; in experiment [17], 105%; in [18], 99%. For the same compound, the results for the residual activity in experiment [19] and in experiment [20] were 96% and 94%, respectively.

For the compound `O=C1Nc2ccccc2/C1=C1/Nc2ccccc2/C1=N\OCCC(O)CO` (stereo not given), the residual activity was 0% in [1]; 1% in [2]; 1% in experiment [3]; -1% in experiment [4]; 2% in experiment [5]; 20% in experiment [6]. Further, the residual activity was 4% in experiment [7]; 63% in experiment [8]; 72% in [9]; 60% in experiment [10]; 33% in experiment [11]; 4% in experiment [12]. The residual activity amounted to 0% in experiment [13]; 6% in experiment [14]; 6% in [15]; 77% in [16]; 50% in experiment [17]; 40% in [18]. Further, the residual activity in experiment [19] was found to be 7%; in [20] it was 70%.

Regarding `NC(=O)c1ccc2[nH]c(-c3ccc(Oc4ccc(Cl)cc4)cc3)nc2c1`, the residual activity in experiment [1] is 22%; in experiment [2], 84%; in [3] it was 59%; in [4] it was 78%; in [5], 86%; in experiment [6], 44%. In addition, the residual activity in experiment [7] came out at 10%; in experiment [8], 88%; in experiment [9] it was 80%; in experiment [10], 89%; in experiment [11], 77%; in [12], 101%. Besides, the residual activity in experiment [13] was determined as 86%; in experiment [14] it was 105%; in [15], 130%; in experiment [16], 104%; in experiment [17], 96%; in experiment [18], 98%. In addition, the residual activity in experiment [19] was 100%; in [20], 92%.

On to `O=C1NC(=O)c2cc(Nc3ccc(F)cc3)c(Nc3ccc(F)cc3)cc21`, for which the residual activity in experiment [1] came out at 65%; in experiment [2] it was 75%; in experiment [3] it was 54%; in experiment [4], 68%; in experiment [5], 50%; in experiment [6], 81%. Besides, the residual activity stood at 71% in experiment [7]; 90% in experiment [8]; 81% in [9]; 93% in experiment [10]; 77% in [11]; 84% in [12]. The residual activity in experiment [13] came out at 40%; in [14], 69%; in experiment [15], 27%; in [16] it was 93%; in experiment [17], 99%; in [18] it was 94%. Besides, the residual activity is 84% in experiment [19] and 97% in experiment [20].

The record behind these values is ChEMBL document CHEMBL2218924, “A broad activity screen in support of a chemogenomic map for kinase signalling research and drug discovery” (Biochem J, 2013).
